Among the test systems are EKVX NSCLC; SN12C renal; UO-31 renal; TK-10 renal; ACHN renal; CAKI-1 renal; A498 renal; CCRF-CEM leukemia; MOLT-4 leukemia; SR leukemia; RPMI-8226 leukemia; OVCAR-8 ovarian; OVCAR-5 ovarian; OVCAR-4 ovarian; SK-OV-3 ovarian; IGROV1 ovarian; OVCAR-3 ovarian; NCI/ADR-RES ovarian.
Holding throughout (experiment): NCI-60 one-dose screen, 48 h (100 = growth as untreated, 0 = no growth, -100 = all killed)
Details in all cases: 10 µM unless noted

Compounds without any hit were thinned out: in the full panel of roughly 83,000, 20% have a hit.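 Activity criterion: percent growth below 10, measured after cells in 96-well plates were exposed to a single compound concentration for 48 hours.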 A number with no mark means an inactive call. The source made the active and inactive calls.

As for `Cc1ccc(Nc2nccc(N(C)c3ccc4c(C)n(C)nc4c3)n2)cc1S(N)(=O)=O`, the growth in the experiment on EKVX NSCLC was 25.7%; with SN12C renal it was 25.7%; in the experiment on UO-31 renal it was -2.51% (active); with TK-10 renal, 21.2%; in the experiment with ACHN renal it was 25.8%; in the experiment with CAKI-1 renal it was 15.1%. Also, the growth with A498 renal is -57% (active); in the experiment with CCRF-CEM leukemia, 34%; in the experiment on MOLT-4 leukemia, 5.93% (active); with SR leukemia, 18%; in the experiment with RPMI-8226 leukemia it was 20.8%; in the experiment with OVCAR-8 ovarian, 20.4%. Moreover, the growth is 9.38% (active) in the experiment with OVCAR-5 ovarian; 31.3% in the experiment with OVCAR-4 ovarian; -1.9% (active) in the experiment with SK-OV-3 ovarian; 3.2% (active) with IGROV1 ovarian; 39.9% in the experiment on OVCAR-3 ovarian; 48.5% with NCI/ADR-RES ovarian.
Regarding `COc1ccc(Br)cc1NC(=O)Nc1cccc2c1ccn2Cc1ccnc(N)c1`, the growth is 31.3% with EKVX NSCLC; 40.9% in the experiment with SN12C renal; 9.39% (active) with UO-31 renal; 22.1% in the experiment with TK-10 renal; 24.1% in the experiment on ACHN renal; 15% in the experiment on CAKI-1 renal. Moreover, the growth is -2.46% (active) in the experiment with A498 renal; 27.3% in the experiment on CCRF-CEM leukemia; 8.16% (active) in the experiment with MOLT-4 leukemia; 7.97% (active) in the experiment with SR leukemia; 15.2% with RPMI-8226 leukemia; 21.2% in the experiment with OVCAR-8 ovarian. The growth was 47.8% in the experiment with OVCAR-5 ovarian; 38.8% with OVCAR-4 ovarian; 26.7% with SK-OV-3 ovarian; 36.3% in the experiment with IGROV1 ovarian; 67.4% in the experiment on OVCAR-3 ovarian; 31.1% with NCI/ADR-RES ovarian.
As to `Cc1cnc(Nc2ccc(OCCN3CCCC3)cc2)nc1Nc1cccc(S(=O)(=O)NC(C)(C)C)c1`, the growth was 26.4% in the experiment with EKVX NSCLC; 12.6% in the experiment with SN12C renal; -96.3% (active) in the experiment on UO-31 renal; -40% (active) in the experiment on TK-10 renal; -40.8% (active) with ACHN renal; -88.3% (active) in the experiment on CAKI-1 renal. The growth in the experiment on A498 renal was -95.3% (active); in the experiment on CCRF-CEM leukemia it was 1.67% (active); in the experiment with MOLT-4 leukemia, 1.26% (active); in the experiment on SR leukemia it was -11.4% (active); in the experiment on RPMI-8226 leukemia it was -33.8% (active); with OVCAR-8 ovarian, 3.89% (active). The growth in the experiment on OVCAR-5 ovarian was 7.41% (active); with OVCAR-4 ovarian, 26.3%; with SK-OV-3 ovarian, -86.8% (active); with IGROV1 ovarian, -11.8% (active); in the experiment on OVCAR-3 ovarian, 28.2%; with NCI/ADR-RES ovarian it was 30.5%.
For `C=CC(=O)Nc1cc2c(Nc3ccc(F)c(Cl)c3)ncnc2cc1OCCCN1CCOCC1`, the growth in the experiment with EKVX NSCLC was 15.8%; in the experiment on SN12C renal, 0.752% (active); in the experiment on UO-31 renal it was -12.8% (active); with TK-10 renal, -6.01% (active); in the experiment with ACHN renal, 2.82% (active); in the experiment with CAKI-1 renal it was -5.99% (active). Further, the growth is -29.3% (active) with A498 renal; 4.44% (active) in the experiment with CCRF-CEM leukemia; -6.89% (active) with MOLT-4 leukemia; -8.22% (active) in the experiment on SR leukemia; -9.72% (active) in the experiment with RPMI-8226 leukemia; -17.6% (active) with OVCAR-8 ovarian. Besides, the growth in the experiment with OVCAR-5 ovarian was 35.6%; in the experiment on OVCAR-4 ovarian it was 8.1% (active); in the experiment with SK-OV-3 ovarian it was -16.3% (active); in the experiment on IGROV1 ovarian, -67.5% (active); in the experiment with OVCAR-3 ovarian it was 14.7%; with NCI/ADR-RES ovarian, 13.8%.
For the compound `Cc1c(Cn2c(C)nc3c(C(=O)O)cc(N4CCOCC4)cc32)cccc1C(F)(F)F`, the growth is 101% in the experiment with EKVX NSCLC; 95.7% in the experiment on SN12C renal; 47% with UO-31 renal; 84.1% in the experiment on TK-10 renal; 77.1% with ACHN renal; 91.7% in the experiment on CAKI-1 renal. The growth with A498 renal was -17% (active); in the experiment on CCRF-CEM leukemia, 79.6%; with MOLT-4 leukemia it was 60.2%; with SR leukemia, 75.7%; in the experiment with RPMI-8226 leukemia, 104%; in the experiment on OVCAR-8 ovarian it was 92.1%. Besides, the growth in the experiment on OVCAR-5 ovarian is 101%; with OVCAR-4 ovarian, 96.2%; in the experiment on SK-OV-3 ovarian it was 96%; in the experiment with IGROV1 ovarian, 114%; in the experiment on OVCAR-3 ovarian, 87.2%; in the experiment with NCI/ADR-RES ovarian, 62.1%.
With `Cc1nc(Nc2n[nH]c3c2CN(C(=O)N[C@H](CN(C)C)c2ccccc2)C3(C)C)c2sccc2n1`, the growth in the experiment with EKVX NSCLC is 12.9%; in the experiment with SN12C renal, -6.2% (active); in the experiment with UO-31 renal, -11.3% (active); with TK-10 renal, -30.1% (active); with ACHN renal, 3.72% (active); with CAKI-1 renal, -5.88% (active). Moreover, the growth in the experiment on A498 renal is -72.9% (active); in the experiment with CCRF-CEM leukemia, 1.05% (active); with MOLT-4 leukemia it was -0.869% (active); in the experiment on SR leukemia, -12.1% (active); with RPMI-8226 leukemia, -35.2% (active); in the experiment on OVCAR-8 ovarian, -26.3% (active). The growth in the experiment with OVCAR-5 ovarian was -2.55% (active); in the experiment on OVCAR-4 ovarian, -12% (active); with SK-OV-3 ovarian, -26.8% (active); in the experiment with IGROV1 ovarian it was -17.9% (active); in the experiment on OVCAR-3 ovarian it was 8.31% (active); in the experiment on NCI/ADR-RES ovarian, 40.3%.
On to `CO[C@H]1C[C@@H]2CC[C@@H](C)[C@@](O)(O2)C(=O)C(=O)N2CCCC[C@H]2C(=O)O[C@H]([C@H](C)C[C@@H]2CC[C@@H](OCCO)[C@H](OC)C2)CC(=O)[C@H](C)/C=C(\C)[C@@H](O)[C@H](OC)C(=O)[C@H](C)C[C@H](C)\C=C/C=C/C=C/1C`, for which the growth in the experiment on EKVX NSCLC is 54.9%; with SN12C renal, 54.3%; in the experiment with UO-31 renal it was 16.6%; with TK-10 renal, 63.8%; in the experiment with ACHN renal it was 48.6%; in the experiment on CAKI-1 renal it was 47.6%. The growth in the experiment with A498 renal is 25.8%; in the experiment with CCRF-CEM leukemia it was 35%; in the experiment with MOLT-4 leukemia it was 33.3%; with SR leukemia, 11.3%; in the experiment on RPMI-8226 leukemia, 35.6%; in the experiment with OVCAR-8 ovarian, 40.9%. Moreover, the growth in the experiment on OVCAR-5 ovarian is 50.8%; in the experiment with OVCAR-4 ovarian, 26.8%; in the experiment with SK-OV-3 ovarian it was 35%; with IGROV1 ovarian, 16.3%; with OVCAR-3 ovarian it was 63.4%; in the experiment on NCI/ADR-RES ovarian, 57.7%.
As to `CCc1cc2c(cc1N1CCC(N3CCOCC3)CC1)C(C)(C)c1[nH]c3cc(C#N)ccc3c1C2=O`, the growth was 15.9% in the experiment on EKVX NSCLC; -14.9% (active) in the experiment with SN12C renal; -67.2% (active) in the experiment with UO-31 renal; -12.1% (active) with TK-10 renal; -27.3% (active) in the experiment on ACHN renal; -46.7% (active) in the experiment with CAKI-1 renal. Besides, the growth is -37.1% (active) in the experiment on A498 renal; 22.4% in the experiment with CCRF-CEM leukemia; 25.4% in the experiment with MOLT-4 leukemia; -3.84% (active) with SR leukemia; 15.7% with RPMI-8226 leukemia; -11.3% (active) in the experiment on OVCAR-8 ovarian. For the same compound, the growth with OVCAR-5 ovarian was -8.72% (active); in the experiment with OVCAR-4 ovarian, -50.9% (active); in the experiment on SK-OV-3 ovarian it was -22.5% (active); with IGROV1 ovarian, -41.6% (active); in the experiment with OVCAR-3 ovarian, 4.44% (active); with NCI/ADR-RES ovarian it was -1.18% (active).

The record behind these values is PubChem BioAssay (NCI).
